# Measured values: PubChem BioAssay AID1492 (National Center for Advancing Translational Sciences (NCATS), 2009)
# Inconclusive results are not listed. Values without a mark were called inactive. Active and inactive are the calls of the source. Calls follow the shape of the dose curve; as a rule, active = well fitted inhibition curve with a large enough effect; inconclusive = small, poorly fitted or top-dose-only effect; inactive = flat fitted curve, though single readings scatter.
# Target: Muscarinic acetylcholine receptor M1 (Rattus norvegicus) (UniProt P08482)
# Assay: Counterscreen Concentration-Response Assay for Antagonists of the Neuropeptide S Receptor: Muscarinic Receptor Calcium Signal Transduction.
# Conditions: CHO-M1 cells, carbachol-induced calcium fluorescence, FDSS; series mostly up to 20.2 µM; activity, negative = inhibition: at the top concentration
# Source text: NIH Chemical Genomics Center [NCGC] NIH Molecular Libraries Probe Production centers Network [MLPCN] MLPCN Grant: X01-DA026210-01 Assay Submitter (PI): Heilig, Markus Alexander NCGC Assay Overview: Neuropeptide S receptor (NPSR), previously known as GPR154, is a recently de-orphanized G protein coupled receptor. Its endogenous ligand is the 20 amino acids peptide Neuropeptide S (NPS). […] NPS and its receptor are found in various tissues. Specifically they are highly expressed in brain areas that have been implicated in modulation of arousal, stress and anxiety. Central administration of NPS in mice produces an unusual profile of activity by inducing wakefulness and arousal, while at the same time suppressing anxiety. Therefore, NPSR may represent a novel drug target for the treatment of sleep and anxiety disorders. To identify NPSR antagonists, we developed a cell-based assay with transfected NPS receptor. NPS can stimulate the production of cAMP as well as release intracellular calcium in Chinese hamster ovary cells stably expressing NPS receptor. This change in intracellular calcium can be detected using a calcium indicator dye on a calcium imaging plate reader system (FDSS). To validate the specific action of compounds on the NPS receptor, a counterscreen was developed that tests compounds' antagonism of M1 muscarinic receptor stimulation by carbachol. The protein, gene and taxonomy linked to this assay refer to Rattus norvegicus, but Chinese Hamster ovary cells were actually used.
# NCGC Assay Protocol Summary: A Chinese hamster ovary (CHO) cell line stably expressing muscarinic acetylcholine M1 receptor (CHO-M1) was obtained from ATCC and maintained in F-12 Kaighn's media (Invitrogen, Carlsbad, CA, 21127) supplemented with 10 % FBS, 100 units/ml penicillin, 100 ug/ml streptomycin and 250 ug/ml geneticin at 37C, 5% CO2 in a humidified atmosphere. Before the assay, aliquots of cells were frozen and stored at -135C. The assay was performed on a FDSS-7000 kinetic plate reader in 1536-well format. The maximums of kinetic fluorescence responses were converted into text files using the instrument's software data export utility. […] AC50 values were determined from concentration-response data modeled with the standard Hill equation. CHO-M1 1536-well FDSS assay protocol: (1) Frozen CHO-M1 cells were thaw, washed once with fresh media and resuspended in F-12 Kaighn's media supplemented with 10 % FBS, 100 units/ml penicillin and 100 ug/ml streptomycin. Cells were plated at 3 ul/well (1200 cells) to black, clear-bottom, tissue-culture treated 1536-well plates, and then cultured at 37C, 5 % CO2 for 16 to 30 hours. (2) Add 3 ul of calcium dye (from High Performance PBX Calcium Assay Kit, BD Biosciences). The calcium dye was prepared according to the manufactory's instruction. (3) Incubation at 37C, 5 % CO2 for 60 min. (4) Add 23 nl/well of compound in DMSO solution. The final titration for each compound was between 0.6 nM and 46 uM. (5) Load plates to FDSS-7000. The following steps were performed on FDSS-7000. (6) Record fluorescent background (Ex 480 nm, Em 520-560 nm) for 10 s. (7) Add 2 ul of stimulation reagent (1X HBSS buffer, 0.1% BSA, 60 nM carbachol). Record antagonist response (Ex 480 nm, Em 520-560 nm) for 180 s. Keywords: MLSMR, MLPCN, NIH Roadmap, qHTS, NCGC, NPS, Neuropeptide S Antagonists
Compound,Potency,"activity, negative = inhibition"
COc1ccc(N=C2S/C(=C\c3ccc(N4CCOCC4)o3)C(=O)N2CCc2c[nH]c3ccccc23)cc1,5.01 µM (active),–
O=C1CC(NCc2ccncc2)C(=O)N1c1ccccc1 (configuration not stated),–,7.55%
Cc1nn(C(=O)c2cccs2)c(N)c1-c1ccccc1,–,5.89%
Cc1ccc(-c2ccc(/C=C3\C(=O)ON=C3c3ccccc3)o2)c([N+](=O)[O-])c1,3.98 µM (active),–
O=c1cc(-c2c(F)c(F)c(F)c(F)c2F)oc2c(F)c(F)c(F)c(F)c12,5.01 µM (active),–
CC(=O)n1nc2nc(C)cc(C)c2c1N,–,-5.44%
Cc1ccc2oc(-c3cccc(NC(=S)NC(=O)/C=C/c4ccco4)c3)nc2c1,–,-15.2%
Brc1ccc(CSc2ncn[nH]2)cc1,–,-10.8%
C=CCOc1c(Cl)cc(CNc2ccc(N(C)C)cc2)cc1OC,–,7.52%
CN(C)c1ccc(N2CN=C3SCC(=O)N3C2)cc1,–,-3.33%
Cc1cccnc1NC(=O)c1c(O)c2cccc3c2n(c1=O)CCC3,–,-12.7%
O=C(NCCCN1CCOCC1)c1cc2c(=O)[nH]c3ccccc3c2s1,–,4.61%
CN(CC(=O)NCc1ccc(F)cc1)S(=O)(=O)c1cccc2nsnc12,–,7.72%
O=C(/C=C/c1ccco1)NC(=S)Nc1cccc(-c2nc3ccccc3o2)c1,–,-7.11%
COc1ccc(-c2cc(N)n(S(=O)(=O)c3c(F)c(F)c(F)c(F)c3F)n2)cc1OC,11.2 µM (active),–
O=C(N1CCOCC1)C1(c2ccc(Cl)cc2)CCCC1,–,15.5%
COc1cccc(C(=O)/C=C/Nc2ccc(S(=O)(=O)Nc3cccc(C(C)=O)c3)cc2)c1,–,-19.1%
O=c1cc(CNCCCO)c2ccccc2[nH]1,–,6.24%
CCn1cc(C(=O)NCC2CCCO2)c(=O)c2cc(S(=O)(=O)N3CCCCCC3)ccc21 (configuration not stated),–,20.3%
Nn1c(COc2ccccc2)nnc1SCc1cc(=O)[nH]c2ccccc12,–,3.18%
Cc1ccc2nc3ccc(N4CCCCCCC4)nn3c(=O)c2c1,–,3.52%
Cc1ccc(/C=C2\SC(=S)N(CC(=O)Nc3ncc(Cc4ccccc4Cl)s3)C2=O)cc1,–,-5.69%
Cn1c(COc2ccccc2)nnc1SCc1cc(=O)[nH]c2ccccc12,–,-0.776%
O=C(Nc1nccs1)C1CCCN1S(=O)(=O)c1ccc(Cl)cc1 (configuration not stated),–,14.5%
C=CCn1c(SCCN2C(=O)c3ccccc3C2=O)nc2scc(-c3ccccc3)c2c1=O,–,11.2%
c1cncc(-c2nc(-c3ccco3)cs2)c1,–,3.25%
O=C1Nc2ccc(S(=O)(=O)N3CCCC3C(=O)O)c3cccc1c23 (configuration not stated),–,0.459%
